In a collection of fitness landscapes (doi:10.1016/j.celrep.2020.107928):
The full ranking holds about 81,000 sequences; the median of “one-hybrid fitness for binding parS DNA” is about -0.17, and the highest 2% start at about 0.51. The sample holds the highest values, similar sequences and a random draw of the others, so the mix is not that of the screen.

B1: Caulobacter ParB omega fusion; a variant is named by its letters at X, in order, B8GW30 (parent)
chain: MESVVVGEPGMSEGRRGLGRGLSALLGEVDAAPAQAPGEQLGGSREAPIEILQRNPDQPRRTFREEDLEDLSNSIREKGVLQPILVRPSPDTAGEYQIVAGERAWRAAQRAGLKTVPIMVRELDDLAVLEIGIIENVQRADLNVLEEALSYKVLMEKFERTQENIAQTIGKSXSHVANXMRLLXLPDEVQSYLVSGELTAXHARAIAAAADPVALAKQIIEGGLSVRETEALARKAPNLSAGKSKGGRPPRVKDTDTQALESDLSSVLGLDVSIDHRGSTGTLTITYATLEQLDDLCNRLTRGI

Variants of: B1
Assay: one-hybrid fitness for binding parS DNA (scaled: cognate 1, non-cognate 0); higher = stronger binding
Conditions: with parS DNA site
Summary of the method: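 Values were rescaled so that cognate is 1 and non-cognate is 0. Each is a fitness, the log change in a variant's read ratio to wild type from Illumina reads of plasmids before and after selection, with three replicate libraries pooled and variants under 10 reads dropped. Selection of the Caulobacter ParB libraries, four specificity codons randomised, used E. coli USO with a HIS3 reporter, site 19 bp from the promoter, on M9-minus-histidine with 0.1 mM IPTG and 5 mM 3-AT for 48 hours at 37°C.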

Row | Variant | one-hybrid fitness for binding parS DNA
1 | DSHR | ≤ 0.2
2 | CMQS | ≤ 0.2
3 | SCFI | ≤ 0.2
4 | RRSC | 0.596
5 | RRLP | ≤ 0.2
6 | RRRF | ≤ 0.2
7 | RRNQ | ≤ 0.2
8 | RRRC | 0.634
9 | RRNC | 0.615
10 | RRNF | ≤ 0.2
11 | RRSM | 0.364
12 | RRLC | 0.669
13 | RRRQ | ≤ 0.2
14 | RRLH | ≤ 0.2
15 | RRSF | ≤ 0.2
16 | LYTA | ≤ 0.2
17 | EYRT | ≤ 0.2
18 | PNAE | ≤ 0.2
19 | HFHS | ≤ 0.2
20 | VVVF | ≤ 0.2
21 | PGKV | ≤ 0.2
22 | GQNG | ≤ 0.2
23 | PYHE | ≤ 0.2
24 | FDPI | ≤ 0.2

Row | Variant | one-hybrid fitness for binding parS DNA
25 | RFFL | ≤ 0.2
26 | AVTF | ≤ 0.2
27 | CQAV | ≤ 0.2
28 | NQES | ≤ 0.2
29 | DRYC | ≤ 0.2
30 | RRCH | ≤ 0.2
31 | NRYC | ≤ 0.2
32 | RRYC | 0.63
33 | RRCF | ≤ 0.2
34 | RRDR | ≤ 0.2
35 | RRCC | 0.619
36 | RRDC | 0.701
37 | RRDQ | ≤ 0.2
38 | LWSC | ≤ 0.2
39 | LRPV | ≤ 0.2
40 | PQAG | ≤ 0.2
41 | ETTN | ≤ 0.2
42 | QYKG | ≤ 0.2
43 | CTWT | ≤ 0.2
44 | MGFG | ≤ 0.2
45 | GQDP | ≤ 0.2
46 | EEAD | ≤ 0.2
47 | RRFT | 0.623
48 | RRFQ | ≤ 0.2

Row | Variant | one-hybrid fitness for binding parS DNA
49 | RRAQ | ≤ 0.2
50 | RRAF | ≤ 0.2
51 | RRFK | ≤ 0.2
52 | RRAT | 0.562
53 | PVDT | ≤ 0.2
54 | CRAT | ≤ 0.2
55 | RDEQ | ≤ 0.2
56 | RRFF | ≤ 0.2
57 | RRAC | 0.597
58 | RRAK | ≤ 0.2
59 | RRFR | ≤ 0.2
60 | RRFC | 0.679
61 | RRAM | 0.271
62 | STSS | ≤ 0.2
63 | HRSN | ≤ 0.2
64 | NLCV | ≤ 0.2
65 | TTRK | ≤ 0.2
66 | RAYS | 1.03
67 | RAIS | 0.942
68 | RAIN | 0.301
69 | RAYN | 0.445
70 | RAPN | ≤ 0.2
71 | RAPP | ≤ 0.2
72 | RAPS | 0.673

Row | Variant | one-hybrid fitness for binding parS DNA
73 | RAID | ≤ 0.2
74 | RALN | 0.431
75 | RALS | 1.03
76 | RAYP | ≤ 0.2
77 | RALH | 0.211
78 | MHTT | ≤ 0.2
79 | SHEG | ≤ 0.2
80 | FDNL | ≤ 0.2
81 | CPKA | ≤ 0.2
82 | QTHW | ≤ 0.2
83 | PVVK | ≤ 0.2
84 | LDQC | ≤ 0.2
85 | EKET | ≤ 0.2
86 | RKYY | 0.377
87 | VKMG | ≤ 0.2
88 | GMPS | ≤ 0.2
89 | RARN | 0.419
90 | RAWS | 1.05
91 | RAWD | ≤ 0.2
92 | RAWP | ≤ 0.2
93 | RAIP | ≤ 0.2
94 | RAIT | 0.682
95 | RAPT | 0.434
96 | RARS | 0.908

Row | Variant | one-hybrid fitness for binding parS DNA
97 | RARH | ≤ 0.2
98 | GPSP | ≤ 0.2
99 | PSKI | ≤ 0.2
100 | CYMT | ≤ 0.2
101 | DQPL | ≤ 0.2
102 | FLGS | ≤ 0.2
103 | RIRN | 0.395
104 | RIYF | 0.265
105 | RIYG | 1.03
106 | RIRG | 0.955
107 | RIYK | ≤ 0.2
108 | RIRH | 0.29
109 | PSLL | ≤ 0.2
110 | FVQI | ≤ 0.2
111 | SSST | ≤ 0.2
112 | LRVT | ≤ 0.2
113 | AKQS | ≤ 0.2
114 | WRGT | ≤ 0.2
115 | LTAS | ≤ 0.2
116 | HNMS | ≤ 0.2
117 | RRQS | 0.649
118 | RRQP | ≤ 0.2
119 | RRQM | 0.324
120 | RRQN | 0.614

Row | Variant | one-hybrid fitness for binding parS DNA
121 | RRQH | ≤ 0.2
122 | RRQD | ≤ 0.2
123 | DHPT | ≤ 0.2
124 | RGVM | ≤ 0.2
125 | LQKG | ≤ 0.2
126 | QYAK | ≤ 0.2
127 | TQYT | ≤ 0.2
128 | RLFG | 0.991
129 | RLFK | ≤ 0.2
130 | RLAG | 1.01
131 | RLAD | ≤ 0.2
132 | RLFM | 0.369
133 | RLAN | 0.442
134 | AIYN | ≤ 0.2
135 | WEYM | ≤ 0.2
136 | NPSH | ≤ 0.2
137 | VRSD | ≤ 0.2
138 | RAIV | ≤ 0.2
139 | RPEN | ≤ 0.2
140 | CYEL | ≤ 0.2
141 | HDFT | ≤ 0.2
142 | NCIT | ≤ 0.2
143 | RYIP | ≤ 0.2
144 | RYYP | ≤ 0.2

Row | Variant | one-hybrid fitness for binding parS DNA
145 | RYID | ≤ 0.2
146 | RYQD | ≤ 0.2
147 | RYIS | 0.939
148 | RYYD | ≤ 0.2
149 | RYCH | 0.223
150 | RYYS | 0.978
151 | RYQS | 0.912
152 | RYQH | ≤ 0.2
153 | RYCP | ≤ 0.2
154 | RYCS | 0.958
155 | LVWD | ≤ 0.2
156 | NPHT | ≤ 0.2
157 | PSHS | ≤ 0.2
158 | DITP | ≤ 0.2
159 | NQLR | ≤ 0.2
160 | PVNW | ≤ 0.2
161 | YEPV | ≤ 0.2
162 | CIDV | ≤ 0.2
163 | MSHI | ≤ 0.2
164 | RYHS | 0.921
165 | RYHD | ≤ 0.2
166 | RYSN | 0.384
167 | RYGD | ≤ 0.2
168 | RYGS | 0.901

Row | Variant | one-hybrid fitness for binding parS DNA
169 | RYGN | 0.408
170 | RYRD | ≤ 0.2
171 | RYSH | ≤ 0.2
172 | RYHN | 0.421
173 | RYRN | 0.375
174 | RYSS | 0.911
175 | RYRS | 0.824
176 | PQCT | ≤ 0.2
177 | AYIG | ≤ 0.2
178 | HGTM | ≤ 0.2
179 | RYRV | ≤ 0.2
180 | SHLR | ≤ 0.2
181 | VPHG | ≤ 0.2
182 | KAVS | ≤ 0.2
183 | RYLH | ≤ 0.2
184 | RYPC | 0.477
185 | RYLS | 0.986
186 | RYIC | 0.757
187 | RYPP | ≤ 0.2
188 | RYWS | 0.99
189 | RYWN | 0.422
190 | RYLD | 0.206
191 | RYPD | ≤ 0.2
192 | RYIY | 0.352

Row | Variant | one-hybrid fitness for binding parS DNA
193 | RYPS | 0.635
194 | RYWH | ≤ 0.2
195 | PNPL | ≤ 0.2
196 | SDTR | ≤ 0.2
197 | MCER | ≤ 0.2
198 | YVVN | ≤ 0.2
199 | HTHM | ≤ 0.2
200 | APRT | ≤ 0.2
201 | VFSS | ≤ 0.2
202 | NMCG | ≤ 0.2
203 | TSPA | ≤ 0.2
204 | VQAC | ≤ 0.2
205 | NLYH | ≤ 0.2
206 | RYPT | 0.403
207 | RYIF | ≤ 0.2
208 | RYIT | 0.628
209 | VSVG | ≤ 0.2
210 | ATKL | ≤ 0.2
211 | LWCV | ≤ 0.2
212 | TMIC | ≤ 0.2
213 | RQDA | 0.546
214 | RQNA | 0.613
215 | GTRS | ≤ 0.2
216 | WREM | ≤ 0.2

Row | Variant | one-hybrid fitness for binding parS DNA
217 | KDAT | ≤ 0.2
218 | KNTT | ≤ 0.2
219 | RWKF | 0.288
220 | RWVM | 0.27
221 | RWVD | ≤ 0.2
222 | RWKK | ≤ 0.2
223 | RWVC | 0.544
224 | RWKC | 0.896
225 | LFFG | ≤ 0.2
226 | RIAK | ≤ 0.2
227 | RIFC | 0.96
228 | RIFH | 0.213
229 | RIFN | 0.438
230 | RIAF | 0.213
231 | RIAC | 0.973
232 | HAMK | ≤ 0.2
233 | NSMR | ≤ 0.2
234 | HTHL | ≤ 0.2
235 | RWMD | ≤ 0.2
236 | RWMS | 0.788
237 | RWMN | 0.211
238 | RWMH | ≤ 0.2
239 | RWMM | ≤ 0.2
240 | RWMP | ≤ 0.2

Row | Variant | one-hybrid fitness for binding parS DNA
241 | RWMG | 0.671
242 | RWMT | 0.556
243 | RWMR | ≤ 0.2
244 | RWMK | ≤ 0.2
245 | RWMQ | ≤ 0.2
246 | RWMC | 0.628
247 | FGNS | ≤ 0.2
248 | ACYG | ≤ 0.2
249 | CHPN | ≤ 0.2
250 | SMHF | ≤ 0.2
251 | RWVK | ≤ 0.2
252 | RWKD | ≤ 0.2
253 | RWVR | ≤ 0.2
254 | RWKN | 0.421
255 | RWKG | 0.901
256 | RWVG | 0.584
257 | DTHI | ≤ 0.2
258 | EYGF | ≤ 0.2
259 | AERY | ≤ 0.2
260 | KENP | ≤ 0.2
261 | FRDG | ≤ 0.2
262 | HAQD | ≤ 0.2
263 | RGTC | 0.695
264 | RGTF | ≤ 0.2

Row | Variant | one-hybrid fitness for binding parS DNA
265 | RGTG | 0.78
266 | RGTP | ≤ 0.2
267 | RGTH | ≤ 0.2
268 | RGTD | ≤ 0.2
269 | RGTN | 0.25
270 | RGTM | ≤ 0.2
271 | RGTT | 0.624
272 | RGTR | ≤ 0.2
273 | RGTS | 0.863
274 | RGTK | ≤ 0.2
275 | TYYF | ≤ 0.2
276 | PKPC | ≤ 0.2
277 | QSEI | ≤ 0.2
278 | CPAM | ≤ 0.2
279 | QILY | ≤ 0.2
280 | QADE | ≤ 0.2
281 | CSLA | ≤ 0.2
282 | RAVN | 0.388
283 | RAKR | ≤ 0.2
284 | RAKC | 0.91
285 | RAKM | 0.448
286 | RAVC | 0.851
287 | RAVP | ≤ 0.2
288 | CAPG | ≤ 0.2

Row | Variant | one-hybrid fitness for binding parS DNA
289 | TVAL | ≤ 0.2
290 | SDKW | ≤ 0.2
291 | FVSL | ≤ 0.2
292 | KQRR | ≤ 0.2
293 | IVGT | ≤ 0.2
294 | LIKM | ≤ 0.2
295 | INCG | ≤ 0.2
296 | RTVK | ≤ 0.2
297 | RTKT | 0.74
298 | RTKP | ≤ 0.2
299 | RTVT | 0.879
300 | RTKQ | ≤ 0.2
301 | RTVQ | ≤ 0.2
302 | SPTS | ≤ 0.2
303 | AAYI | ≤ 0.2
304 | AFVR | ≤ 0.2
305 | SQAR | ≤ 0.2
306 | QSAW | ≤ 0.2
